This is a sample that favours compounds with a hit; in the whole collection about 2.4% have one here.
M1 PAM = positive allosteric modulators of human M1 muscarinic receptor; CHO-K1 hM1, Fluo-8 calcium fluorescence, ACh EC20; 0% = ACh EC20, 100% = maximal ACh; P11229; activation, % at 3 µM; actives 0.088% (n = 360,000); in the data active means activation above about 19%, passing the limit was not always enough
Target sequence (P11229 whole entry, looked up): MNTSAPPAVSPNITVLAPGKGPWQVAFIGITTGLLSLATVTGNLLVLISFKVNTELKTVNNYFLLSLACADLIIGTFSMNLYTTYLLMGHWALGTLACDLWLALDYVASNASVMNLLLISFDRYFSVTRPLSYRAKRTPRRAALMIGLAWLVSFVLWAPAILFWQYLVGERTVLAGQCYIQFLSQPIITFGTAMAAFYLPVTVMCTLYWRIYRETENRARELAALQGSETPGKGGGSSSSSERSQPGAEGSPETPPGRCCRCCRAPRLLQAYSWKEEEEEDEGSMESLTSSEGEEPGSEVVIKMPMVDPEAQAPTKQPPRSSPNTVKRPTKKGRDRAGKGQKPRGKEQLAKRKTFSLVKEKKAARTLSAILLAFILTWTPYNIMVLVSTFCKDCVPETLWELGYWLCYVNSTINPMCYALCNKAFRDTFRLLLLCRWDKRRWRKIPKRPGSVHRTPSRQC
M1 antag = human CHRM1 antagonism. CHO-K1 hM1, Fluo-8 calcium fluorescence, ACh EC80 antagonist. inhibition, % at 3 µM. actives 1.3% (n = 360,000);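 active means percent inhibition above its own plate's cutoff, namely the mean of that plate's compound wells plus 3 SD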;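 further: peak over basal fluorescence ratio during 140 s after agonist addition; 0% = ACh EC80 plus DMSO and 100% = DMSO alone without agonist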
CHO-K1 Ca antag = counter-screen for M1 antagonists: effect in parental CHO-K1 cells. inhibition, % at 3 µM. AID 602250. actives 0.6% (n = 360,000). ATP-induced calcium, Fluo-8 fluorescence;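 active means inhibition above a per-plate cutoff, the plate's mean sample inhibition plus 3 SD, cut at about 24% in these data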;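 further: 0% = DMSO plus EC80 ATP and 100% = DMSO alone without ATP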
M1 ag parental = nonselective activator or artifact in parental CHO-K1 cells; Fluo-8 calcium fluorescence; scaled to maximal ATP response, vehicle zero; activation, % at 3 µM; AID 602248; actives 0.48% (n = 360,000); in the data active means activation above about 15%;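 further: untransfected CHO-K1 host cells lacking M1 receptor as counterscreen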
CHO-K1 Ca PAM = nonselective activator or artifact in parental CHO-K1 calcium assay; ATP EC20, Fluo-8 calcium fluorescence; 0% at ATP EC20, 100% at ATP max; activation, % at 3 µM; actives 0.02% (n = 360,000); AID 602247;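 active means activation above the run cutoff, the mean activation of all test compounds plus 3 SD, cut at about 40% in these data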;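 further: peak over basal fluorescence ratio in a 140 s read after ATP addition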
M1 ag = activates human CHRM1 receptor. P11229. CHO-K1 hM1, Fluo-8 calcium fluorescence, agonist mode; 0% DMSO, 100% acetylcholine EC100. activation, % at 3 µM. actives 0.33% (n = 360,000). AID 588814;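 active means activation above the run's mean compound activation plus 3 SD, cut at about 16% in these data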;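 further: peak over basal fluorescence ratio within a 140 s kinetic read after compound addition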
* marks the source's active call; other numbers are inactive results.

SMILES	M1 PAM	M1 antag	CHO-K1 Ca antag	M1 ag parental	CHO-K1 Ca PAM	M1 ag
CC(C)(Oc1ccc(Cl)cc1)C(=O)NNC(=O)c1ccc(Br)o1	6	-7	-12	1	12	-3
Cc1ccc(CC(=O)N(C)CC(=O)Nc2ccc(N3CCOCC3)cc2)cc1C	-1	4	25*	0	-26	-2
COc1ccc([C@H]2CC(=O)C=C(c3ccc(F)cc3OCc3ccccc3)C2)cc1OC	-15	50*	16	2	1	-1
COc1ccc(CNC(=O)CN(C)S(=O)(=O)c2ccc3c(c2)OCCO3)cc1OC	9	-15	-8	0	14	-3
COc1ccc(CNC(=O)c2cc3c(C)nc4ccccc4c3o2)c(OC)c1	-19	37*	15	8	2	-5
CN(C)CC#CCC(O)(c1ccccc1)c1ccccc1	-24	87*	-2	1	17	-7
CC(C)n1nnnc1SCC(=O)N1N=C(c2cccs2)CC1c1cccs1 (configuration not stated)	3	7	-17	1	15	-5
COc1cccc(C2SCC(=O)N2c2ccc(Br)cc2)c1OC (configuration not stated)	-27	74*	-9	0	13	-11
CCOc1ccccc1OCC(=O)OCC(=O)c1c(N)n(CC(C)C)c(=O)n(C)c1=O	-18	28*	11	17*	-7	1
CCCOc1ccc(OCCN2CCCC(C)C2)cc1 (configuration not stated)	-23	28*	-13	1	23	-7
O=C(Nc1ccccc1)C1Cc2c(-c3ccc4c(c3)OCO4)ccnc2O1 (configuration not stated)	3	-7	-16	3	19	-2
C=CCn1c(SCCN2CCCCC2)nc2c1c(=O)[nH]c(=O)n2C	-20	28*	20	0	-4	-12
CN(C)c1ccc(NC(=O)N2CCOCC2)cc1	30*	10	4	0	-1	-1
CC1(C2CCCC2)NC(=O)NC1=O (configuration not stated)	4	0	22	0	-20	-1
O=C1CC(N2CCN(C3CC(=O)N(CCc4ccccc4)C3=O)CC2)C(=O)N1CCc1ccccc1 (configuration not stated)	0	0	-1	2	-8	-3
O=S(=O)(NCCCc1ccccc1)c1ccccc1	4	-5	-6	1	7	-6
Cc1ccc2nc(-c3ccccc3)cc(C(=O)NCCCn3ccnc3)c2c1	6	-5	1	3	10	-5
COc1ccc(C(=O)Nc2ccccc2Cc2ccccc2)c(OC)c1	-6	2	-23	1	52*	-6
CC1CCCCN1C(=O)CSc1nnc(-c2cccnc2)o1 (configuration not stated)	7	0	-4	1	-5	-3
O=Cc1ccc(-c2ccccc2C(=O)O)o1	11	5	29*	-1	-19	0
O=C(Nc1cc(S(=O)(=O)N2CCOCC2)ccc1Cl)C1CCC1	-8	27*	7	0	-24	-2
CCC(C)NC(=O)CSc1ccc(NC(C)=O)cc1 (configuration not stated)	4	6	6	0	5	-4
CCOC(=O)C1CCN(C(=O)CCC(=O)NCCc2ccc(Cl)cc2)CC1	12	-16	-10	1	16	-2
COc1cccc(NC(=O)Nc2nc(-c3ccc(OC)c(OC)c3)cs2)c1	-13	31*	18	11	-27	3
CCOc1cccc(-c2c(C(=O)N/N=C/c3cccs3)nnn2-c2nonc2N)c1	21	-5	-14	25*	31	20*
SMILES	M1 PAM	M1 antag	CHO-K1 Ca antag	M1 ag parental	CHO-K1 Ca PAM	M1 ag
Cc1noc(C)c1S(=O)(=O)NC(=O)C1(C)CCN1C(=O)CC(c1ccccc1)c1ccccc1 (configuration not stated)	5	-14	-7	1	19	-2
Cc1cc([N+](=O)[O-])cnc1NC(C)c1ccccc1 (configuration not stated)	8	-15	13	0	-6	-4
Cc1ccc(C(=O)N2CCSC2=S)cc1	-7	10	26*	-1	-8	-4
Cc1csc2ncnc(NNC(=O)c3ccc(Cl)cc3)c12	-21	43*	8	19*	-12	4
CC1=C(C(=O)N(C(C)C)C(C)C)CC(CC(=O)NCCN2CCOCC2)C(=O)N1CCCN1CCCC1=O (configuration not stated)	0	13	26*	1	5	0
CCOC(=O)n1cnc2nc(N)nc(SC)c21	2	-3	-15	0	12	-1
CC(C)COC(=O)N(C)C[C@@H]1OCc2cnnn2CCCC(=O)N([C@H](C)CO)C[C@@H]1C	17	0	-11	0	9	12
O=C1CCCC2=C1C(c1ccc(Cl)cc1)N1C(=O)CCSC1=N2 (configuration not stated)	-1	14	15	0	-4	-3
Cc1cc(OCC(=O)Nc2ccncc2)cc(C)c1Br	-11	7	25*	10	-5	10
CN(C)c1ccc(C(=O)N=c2sccn2C)cc1[N+](=O)[O-]	5	-11	6	0	3	-4
CCOCCn1c(SC(C)C(C)=O)nc2c1c(=O)[nH]c(=O)n2C (configuration not stated)	11	-13	-11	0	-3	-1
COc1ccc(NS(=O)(=O)c2ccc(C(=O)N3CCC(C)CC3)cc2)cc1	-17	18	-5	31*	-11	36*
CCCCNC(=O)C1CCN(Cc2ccc(OCc3ccccc3)c(OC)c2)CC1	9	-4	-5	0	6	-10
CCOC(=O)c1sc(NC(=O)Nc2ccccc2)cc1C	-17	33	29*	17*	0	-3
CN(C)[C@@H]1CCC[C@H]1OC(=O)C(c1ccccc1)c1ccccc1	-26	92*	-7	0	3	-7
C[C@H](CO)N1C[C@H](C)[C@@H](CN(C)S(=O)(=O)c2ccccc2)Oc2ccc(NC(=O)NC3CCCCC3)cc2C1=O	-31	39*	7	0	-11	-11
O=C(NC(=O)N1CCCCCC1)c1ccc(Cl)cc1	8	-9	-2	1	1	-2
Cc1cccc(C)c1-n1nnnc1C(c1cc2ccccc2o1)N1CCN(C/C=C/c2ccccc2)CC1 (configuration not stated)	-25	56*	-22	1	14	-4

Compound activity from PubChem.
